A selection: hits, their analogues and other compounds. The true share with any hit is near 21%.
CYP2C19 act: increases human CYP2C19 enzyme activity; recombinant CYP2C19, luciferin-H EGE luminescence; hits give high values; 0 = fully inhibited enzyme, 1 = untreated enzyme; 96,000 tested, under 10 active; P33261; AID 1025; activation factor at 5 µM;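 active = activation factor of at least 2 at 5 µM in the primary screen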;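 note: 0 = wells with 2.5 mM tranylcypromine and 1 = vehicle-only wells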
MRP-1 activ: MRP-1 activation | 140,000 compounds, 0.61% hits | AID 799 | viability increase, % at 10 µM | H69AR cells + doxorubicin, viability rescue, CellTiter-Glo;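 active = viability gain under doxorubicin at or above a set limit, the compound median plus 3 SD, cut at about 4.7% in these data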;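 note: MRP-1 overexpressing cells given doxorubicin 25 µM after compound pretreatment; 18-22 h compound pretreatment then 72 h with doxorubicin before readout; 0% = doxorubicin-only wells and 100% = vehicle-treated cells without doxorubicin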
MRP reversal: reverses drug resistance mediated by MRP; H69AR cells + 2 uM doxorubicin, CellTiter-Glo, 72 h; differential viability (reversal), % at 10 µM; 85,000 compounds, 0.04% hits; AID 602;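 active = viability drop by adding the cancer drug above about 55%, with treated viability meeting a 40% cutoff, limit read from the data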;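 note: viability without doxorubicin minus viability with 2 µM doxorubicin for each compound; larger differential means the compound sensitizes cells more to doxorubicin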
CYP2C9 activ: increases human cytochrome P450 2C9 activity; P11712; recombinant CYP2C9, luciferin-H conversion, luminescence; hits give high values; factor 1 = untreated enzyme, 0 = blocked; activation factor at 5 µM; 96,000 compounds, 1.4% hits; AID 1024;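 active = activation factor of 2 or more for CYP2C9 at a 5 µM dose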;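 note: 0 = sulfaphenazole-blocked wells and 1 = vehicle-only wells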
Target sequence (P11712 whole entry, looked up): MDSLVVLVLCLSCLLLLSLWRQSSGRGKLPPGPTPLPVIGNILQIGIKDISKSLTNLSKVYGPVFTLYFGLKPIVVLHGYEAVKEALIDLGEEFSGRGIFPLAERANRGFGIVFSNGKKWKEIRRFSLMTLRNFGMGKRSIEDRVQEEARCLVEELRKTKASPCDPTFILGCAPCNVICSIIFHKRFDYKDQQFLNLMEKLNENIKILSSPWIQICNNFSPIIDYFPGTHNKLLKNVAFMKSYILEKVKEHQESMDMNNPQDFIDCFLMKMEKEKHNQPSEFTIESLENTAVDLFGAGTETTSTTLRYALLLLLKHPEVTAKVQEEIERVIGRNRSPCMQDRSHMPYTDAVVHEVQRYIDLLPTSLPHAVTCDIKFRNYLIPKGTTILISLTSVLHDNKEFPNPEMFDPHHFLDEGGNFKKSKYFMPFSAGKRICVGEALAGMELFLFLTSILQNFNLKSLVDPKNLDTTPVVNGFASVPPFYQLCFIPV
CYP2C19 inh: inhibitors of human CYP2C19. P33261. CYP2C19 Supersomes, luciferin-H EGE luminescence, 30 min. inhibition, % at 5 µM. 96,000 compounds, 21% hits. AID 778;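 active = CYP2C19 inhibition above a set limit at 5 µM in the primary screen, cut at about 50% in these data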;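 note: plate controls were negative control wells for no effect and 2.5 mM tranylcypromine positive control for full effect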
CYP2C9 inhib: human CYP2C9 inhibition | P11712 | 96,000 compounds, 20% hits | AID 777 | inhibition, % at 5 µM | CYP2C9 Supersomes, luciferin-H conversion, luminescence;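 active = blocking of liver enzyme CYP2C9 beyond about 50% at 5 µM, limit read from the data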
* marks the source's active call; other numbers are inactive results; nt = no result shown.

SMILES | CYP2C19 act | MRP-1 activ | MRP reversal | CYP2C9 activ | CYP2C19 inh | CYP2C9 inhib
O=C(Cc1ccc(F)cc1)NCCc1ccccc1 | 0.3 | 1 | 23 | 0.5 | 68* | 50*
COc1cc(C(=O)N2CCCc3ccccc32)cc(OC)c1OC | nt | -4 | -30 | nt | nt | nt
Cn1c(SCc2ccccc2F)nc2cccnc21 | 0.4 | 0 | 7 | 0.8 | 63* | 25
Cc1cccc(C)c1N(CC(O)Cn1c2ccccc2c2ccccc21)S(C)(=O)=O (stereo not drawn) | 0.2 | -3 | -19 | 0.3 | 80* | 72*
COC(=O)[C@H](CCSC)NC(=O)Nc1ccc(C)cc1C | 0.5 | -1 | nt | 0.8 | 52* | 24
COc1ccc(N2CSC3=C(C#N)C(c4cccs4)CC(=O)N3C2)cc1 (stereo not drawn) | 0.9 | -2 | -37 | 0.7 | 13 | 32
FC(F)(F)c1cccc(NC(=S)NC(c2ccccc2)c2ccccc2)c1 | nt | -3 | nt | nt | nt | nt
O=C1NN(c2ccc(Cl)c(Cl)c2)C(=O)/C1=C/c1cccc(OC(=O)c2cccs2)c1 | 0.9 | -2 | 0 | 0.5 | 6 | 48
S=c1sc(SCCOc2ccccc2)nn1-c1ccccc1 | nt | 0 | nt | nt | nt | nt
O=C(Cn1nc(-c2cccc([N+](=O)[O-])c2)c2ccccc2c1=O)Nc1cccnc1 | 1 | 1 | -20 | 0.2 | 0 | 75*
CC(C)N(Cc1nc(-c2ccccc2)no1)C(=O)c1ccc2c(c1)OCO2 | 0.3 | 0 | 1 | 0.6 | 69* | 43
C=C(C)CSc1nc2c(c(=O)[nH]c(=O)n2C)n1CCC(C)C | 0.7 | 1 | 4 | 0.3 | 27 | 70*
Cc1c(Cc2c(Cl)cccc2Cl)c(=O)ccn1C(C)c1ccccc1 (stereo not drawn) | 0.1 | -1 | nt | 0.6 | 90* | 45
Cc1cc(S(=O)(=O)Nc2ccccc2C)ccc1F | nt | -2 | 6 | nt | nt | nt
COc1ccccc1-c1nc(-c2ccncc2)no1 | 0.1 | 0 | 6 | 0.8 | 89* | 23
COc1ccc2c(CC(=O)Nc3cccc(S(=O)(=O)N4CCOCC4)c3)coc2c1 | nt | 0 | nt | nt | nt | nt
COc1ccc(OC)c(-c2cc(C(=O)N3CCN(c4ccccc4)CC3)no2)c1 | 0.2 | -1 | 2 | 0.8 | 76* | 24
Cc1c(C(=O)OC(C)C)[nH]c2c1C(=O)CC(C)(C)C2 | 0.2 | -1 | -13 | 0.2 | 75* | 76*
CC1(C)Cc2cccc(OCC(=O)Nc3cc(C(F)(F)F)ccc3N3CCOCC3)c2O1 | 0.8 | 0 | 15 | 0.5 | 19 | 51*
CC(=O)c1ccc(NS(=O)(=O)Cc2ccc(Cl)cc2)cc1 | 0.3 | 0 | 7 | 0.2 | 74* | 77*
O=C(NCCN1CCOCC1)c1ccc2c(c1)N(Cc1ccccc1)CCS2 | 0.5 | -3 | 0 | 0.4 | 54* | 63*
COC(=O)c1ccccc1NC(=O)COC(=O)c1ccc(C)c(NC(=O)c2ccco2)c1 | 0.4 | -2 | -15 | 0.3 | 57* | 75*
Cc1ccnc(NS(=O)(=O)c2cccc3nsnc23)c1 | 0.9 | 0 | -13 | 0.9 | 7 | 11
CCOc1cc(NC(=S)NCCCN2CCOCC2)c(OCC)cc1NC(=O)CC(C)C | 0.7 | -1 | nt | 0.9 | 31 | 6
Cc1cc(C(F)F)n2ncc(C(=O)O)c2n1 | nt | -1 | -2 | nt | nt | nt
SMILES | CYP2C19 act | MRP-1 activ | MRP reversal | CYP2C9 activ | CYP2C19 inh | CYP2C9 inhib
O=C1C2C3C=CC(O3)C2C(=O)N1CC(O)c1ccccc1 (stereo not drawn) | 0.9 | -1 | 5 | 1.1 | 8 | -7
Cc1cc(=O)oc2cc(OCC3CC(c4ccc(Cl)cc4)=NO3)ccc12 (stereo not drawn) | 0.5 | -1 | -20 | 0.6 | 51* | 43
CCOc1cc(/C=C(/C#N)C(=O)Nc2ccc(O)cc2)cc(Br)c1O | 0.4 | -5 | nt | 0.1 | 61* | 94*
Cc1ccc(-c2csc(N(C)C(=O)c3c(C)nn(-c4ccccc4)c3Cl)n2)cc1 | 0.6 | 0 | nt | 0.3 | 44 | 74*
CN(CC(=O)N1CCc2ccccc21)S(=O)(=O)c1cccs1 | 0.1 | 0 | 1 | 3* | 89* | -199
CC(C)CC(c1nnnn1C1CCCC1)N1CCN(c2ccccc2F)CC1 (stereo not drawn) | 1 | -2 | 13 | 0.9 | -1 | 9
CNC(=O)c1csc(-c2ccc(C)cc2)n1 | 0.9 | -2 | nt | 0.7 | 13 | 29
CSC(=Nc1ccc(Cl)cc1)N[n+]1ccccc1 | nt | -1 | nt | nt | nt | nt
O=C(CN1C(=O)COc2ccccc21)N1CCc2ccccc2C1 | nt | -5 | 16 | nt | nt | nt
O=c1[nH]c2cnccc2n1-c1ccccc1 | 1.2 | 0 | -2 | 1.1 | -19 | -8

Screens as filed in PubChem.
